MITF inh: human MITF inhibition, primary screen. AlphaScreen MITF homodimerization, bead proximity signal. inhibition, % at 2.6 µM. hit rate 0.91% among 650,000. O75030. AID 1259374; in the data active = inhibition above about 50%
Target sequence (O75030 whole entry, looked up): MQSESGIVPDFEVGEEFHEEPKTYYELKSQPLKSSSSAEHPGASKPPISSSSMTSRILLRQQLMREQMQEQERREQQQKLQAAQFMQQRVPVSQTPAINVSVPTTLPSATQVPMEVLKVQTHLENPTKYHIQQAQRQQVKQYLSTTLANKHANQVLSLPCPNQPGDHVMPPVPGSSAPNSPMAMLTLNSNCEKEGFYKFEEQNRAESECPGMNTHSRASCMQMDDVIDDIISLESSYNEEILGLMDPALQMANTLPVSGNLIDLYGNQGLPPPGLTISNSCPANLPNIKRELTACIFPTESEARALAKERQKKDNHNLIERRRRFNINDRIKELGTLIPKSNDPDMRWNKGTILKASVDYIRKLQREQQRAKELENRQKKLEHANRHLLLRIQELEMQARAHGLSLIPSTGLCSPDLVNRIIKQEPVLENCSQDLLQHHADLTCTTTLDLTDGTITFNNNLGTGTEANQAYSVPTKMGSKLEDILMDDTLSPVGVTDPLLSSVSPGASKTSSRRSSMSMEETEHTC
TEAD-YAP block: TEAD-YAP interaction inhibition | HEK-TIYL cells, TEAD-Gal4/YAP UAS-luciferase luminescence | inhibition, % at 9.12 µM | hit rate 1.4% among 640,000 | AID 1259422; in the data active = inhibition above about 32%
GPR151 activ: activates the human receptor GPR151 | hit rate 1% among 650,000 | AID 1508602 | PathHunter beta-arrestin GPR151 cells, luminescence | activation, % at 11.2 µM | Q8TDV0; in the data active = activation above about 4.9%
FBW7 activator: human FBW7 E3 ligase activation, primary screen; Q969H0; AlphaScreen FBW7–phospho-cyclin E peptide binding, activator screen; normalized activity (activation), % at 26.1 µM; hit rate 0.13% among 650,000; in the data active = normalized activity above about 1.9%;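 note: purified mutant Fbw7 with reduced substrate affinity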
GPR151 conf act: human GPR151 activation, confirmation screen | shares compounds with GPR151 activ | GPR151 PathHunter beta-arrestin cells, luminescence, 90 min; % of EA-reagent control over plate median | activation, % at 11.2 µM | 6,700 tested, under 10 active | AID 1508609;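 active = mean percent activation across replicates above the confirmation screen cutoff of 4.91%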
GPR119 ag: GPR119 activation, counter-screen for GPR151 activators. shares compounds with GPR151 activ. GPR119 PathHunter beta-arrestin cells, luminescence, 90 min; 0 = compound-well median, 100 = enzyme-acceptor control. activation, % at 11.2 µM. hit rate 0.3% among 6,700. AID 1508611;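 active = mean percent activation in the counterscreen above 29.09%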;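 note: counterscreen on off-target GPR119 to flag nonselective hits from the GPR151 activator screen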
Each line names hits and unclear results; the compound was inactive in the other large screens (follow-up assays come after a bar, where shown); ! = not active in a repeat. The list is not random: actives were taken first. Their share in the collection is about 3.4%.

CC(=O)c1ccc(NC(=O)CSc2ccc3nnc(-c4ccc(C)cc4)n3n2)cc1	GPR151 activ 5.8 | GPR151 conf act inactive | GPR119 ag inactive
O=C(NC1CCC(NC(=O)c2cccc(F)c2)CC1)c1cccc(F)c1 (centres undefined)	GPR151 activ 9.4 | GPR151 conf act inactive | GPR119 ag inactive
COc1ccc(CCNc2ccnc(N3CCOCC3)n2)cc1	none
c1ccc(CNc2cc(Nc3ccncc3)ncn2)cc1	GPR151 activ 5.4 | GPR151 conf act inactive | GPR119 ag inactive
Clc1ccc(OCc2cn3ccccc3n2)cc1	none
COc1cccc(CC(=O)N2CCc3nnc(CNC(=O)CCc4cccnc4)n3CC2)c1	GPR151 activ 5.7 | GPR151 conf act inactive | GPR119 ag inactive
CCCCCCCC1=NN2C(=N)/C(=C/c3ccc(-c4ccccc4[N+](=O)[O-])o3)C(=O)N=C2S1	GPR151 activ 5.6 | GPR151 conf act inactive | GPR119 ag inactive
COc1ccc(N2CC(NC(=O)Nc3ccccc3C(N)=O)CC2=O)cc1OC (centres undefined)	GPR151 activ 5.4 | GPR151 conf act inactive | GPR119 ag inactive
Clc1ccc(N2CCN(Cc3ccco3)CC2)cc1	GPR151 activ 5.0 | GPR151 conf act inactive | GPR119 ag inactive
COc1ccc(OC)c(NC(=O)C2C3C=CC(C3)C2C(=O)O)c1 (centres undefined)	none
CC1CCCN(C(=O)C2CCN(Cc3cccc4ccccc34)CC2)C1 (centres undefined)	none
O=C(CSc1nc2ccccc2[nH]1)Nc1cccc(Cl)c1	GPR151 activ 5.1 | GPR151 conf act inactive | GPR119 ag inactive
O=C(NN1C(=O)C2C(c3ccccc3)C=CC(c3ccccc3)C2C1=O)c1ccncc1 (centres undefined)	GPR151 activ 6.1 | GPR151 conf act inactive | GPR119 ag inactive
COc1cccc(NC(=O)N2CCNCC2)c1	GPR151 activ 23 | GPR151 conf act inactive | GPR119 ag inactive
CC(=O)Nc1ccc(NC(=O)c2cccc(NCCCN3CCCC3=O)c2)cc1	none
CCCC(CCC)C(=O)Nc1ccncc1	GPR151 activ 8.7 | GPR151 conf act inactive | GPR119 ag inactive
O=C(/C=C\Nc1ccc2c(c1)OCO2)c1ccc2ccccc2c1	none
O=[N+]([O-])c1ccc(-c2nc(Nc3ccc(Cl)cc3)c3ccccc3n2)cc1	none
CN(C)/C=C/C=C1\CCc2ccccc2C1=O	none
COCCNc1nc(-c2ccc(OC)c(OC)c2)no1	GPR151 activ 8.4 | GPR151 conf act inactive | GPR119 ag inactive
COc1ccccc1CNC(=O)COc1cccc2ccccc12	GPR151 activ 5.6 | GPR151 conf act inactive | GPR119 ag inactive
Cc1cc(N2CCCC2)c(C)cc1C=O	none
COC(=O)C1=C(C)NC2=C(C(=O)CC(c3cccs3)C2)C1c1cccs1 (centres undefined)	none
CCNc1nc(NCc2cccnc2)c2[nH]cnc2n1	none
O=C(NCc1cccc(C(F)(F)F)c1)c1cc(Nc2ccc(N3CCOCC3)cc2)nc2ccccc12	none
Cc1cncc2cccc(NC3CCCN(C(=O)Cc4ccc(Br)cc4)C3)c12 (centres undefined)	none
Cc1cc(C)c2c(c1)Cc1cc3ccccc3nc1-2	none
Cc1ccccc1C(=O)NNC(=O)c1ccccc1	none
Cc1nc(N2CCOCC2)c2oc3ccccc3c2n1	GPR151 activ 7.4 | GPR151 conf act inactive | GPR119 ag inactive
O=C(Nc1nnc(C23CC4CC(CC(C4)C2)C3)s1)c1ccccc1Cl	none
COc1cc(=O)n2c(c1C(=O)NCc1ccsc1)CCN(C(=O)c1nonc1C)CC2	GPR151 activ 10 | GPR151 conf act inactive | GPR119 ag inactive
CCC(C)(C)NC(=O)C1CCN(c2nccc(C)n2)CC1	none
CCOc1cc(CC(=O)N[C@@H](CC(C)C)c2ccccc2N2CCCCC2)ccc1C(=O)O	GPR151 activ 7.1! | GPR151 conf act inactive | GPR119 ag inactive
Cc1sc2nc(C)n(C3CCN(C(=O)CCn4cnc5ccccc54)CC3)c(=O)c2c1C	none
COc1ccc(NC(=O)C(Cc2ccccc2)N2Cc3ccccc3C2=O)cc1 (centres undefined)	none
CC(=O)O[C@]1(C(C)=O)CC[C@H]2[C@@H]3C=C(Cl)C4=CC(=O)CC[C@]4(C)[C@H]3CC[C@@]21C	GPR151 activ 5.2 (no result: TEAD-YAP block) | GPR151 conf act inactive | GPR119 ag inactive
Cc1c(=O)n(OCc2ccccc2F)c2ccccc2[n+]1[O-]	GPR151 activ 12.0 | GPR151 conf act inactive | GPR119 ag inactive
O=C(COC(=O)c1cncc(Br)c1)Nc1ccc(F)c([N+](=O)[O-])c1	none
COc1ccc(S(=O)(=O)N(CC(=O)O)c2cccc(Cl)c2)cc1	none
CC(=O)N1CCN(Cc2ccccc2)CC1C(=O)NCc1ccccc1 (centres undefined)	GPR151 activ 5.5 | GPR151 conf act inactive | GPR119 ag inactive
CCOC(=O)C1=C(c2ccccc2)N=c2s/c(=C\c3ccco3)c(=O)n2C1c1cccs1 (centres undefined)	none
Cc1nc(NC(C)c2ccccc2)cc(-c2ccccc2F)n1 (centres undefined)	GPR151 activ 5.8 | GPR151 conf act inactive | GPR119 ag inactive
CCN(CC)Cc1c(C(=O)N/N=C/c2cccc([N+](=O)[O-])c2)nnn1-c1nonc1N	GPR151 activ 9.9 | GPR151 conf act inactive | GPR119 ag inactive
Nc1ncc(Cc2cccc([N+](=O)[O-])c2)s1	GPR151 activ 5.4 | GPR151 conf act inactive | GPR119 ag inactive
CC(C)N(C(=O)Cc1csc(NC(=O)Nc2ccc(Cl)cc2)n1)C(C)C	GPR151 activ 11 | GPR151 conf act inactive | GPR119 ag inactive
Cc1cccc(CN2C(=O)CSc3ccccc32)c1	none
CCOC(=O)N1CCN(Cc2ccc3c(c2)OCO3)CC1	none
Cc1ccc(-c2ncn(-c3ccc(Nc4ncc5cccc(-c6ccc7c(c6)OCO7)c5n4)cc3)n2)cn1	none
Nc1c2c(nc3c1CCC3)CCCC2	GPR151 activ 5.0 | GPR151 conf act inactive | GPR119 ag inactive
O=C(O)C(Oc1ccccc1-n1cccc1)c1ccccc1 (centres undefined)	GPR151 activ 6.4 | GPR151 conf act inactive | GPR119 ag inactive
O=C(CSc1nc2ccc([N+](=O)[O-])cc2[nH]1)Nc1ccc(F)cc1	none
CN(C(=O)c1cc2c(n(-c3ccccc3)c1=O)CC(C)(C)CC2=O)c1ccccc1	none
CN(C(=O)c1ccc(F)cc1)c1ccccc1C(=O)NCc1ccccc1	GPR151 activ 9.0 | GPR151 conf act inactive | GPR119 ag inactive
CCN(CC)c1ccc(C(=O)Nc2sc3c(c2C#N)CCCCC3)cc1	GPR151 activ 5.1 | GPR151 conf act inactive | GPR119 ag inactive
CCC(CC)C(=O)Nc1nnc(SCC(=O)Nc2nnc(C)s2)s1	GPR151 activ 4.9 | GPR151 conf act inactive | GPR119 ag inactive
COCCn1c(=S)[nH]c2cc(C(=O)NC(C)C)ccc2c1=O	none
CCOc1ccc(NC(=O)CN2C(=O)C(CC)SC(CC)C2=O)cc1 (centres undefined)	GPR151 activ 5.1 | GPR151 conf act inactive | GPR119 ag inactive
CC(=O)NCCNCc1c(C(=O)N2CCc3ccccc3C2)nc2ccc(Cl)cn12	none
COc1ccc(N2C(=O)NC(=O)/C(=C\c3ccc(F)cc3)C2=O)cc1	GPR151 activ 5.5 | GPR151 conf act inactive | GPR119 ag inactive
CC(=O)Nc1ccc(C(=O)Nc2ccncc2)cc1	none
N#CC1=C(NC(=S)NC(=O)c2ccccc2)c2ccccc2CC12CCCC2	none

Screens (PubChem)
